Screening results from PubChem.
RORgamma inh – ROR gamma (mouse) transcription inhibition; P51450; 310,000 tested, 5.4% active; Drosophila S2 Gal4-RORgamma UAS-luciferase reporter, 20 h; Potency, µM (top dose mostly 53.6 µM), for the others: at the highest dose activity change, negative = inhibition, usual class: inhibitors; note: potency is the fitted concentration of half-maximal effect; nearly all actives have a fitted effect of over 60% in size
Target sequence (P51450 whole entry, looked up, the tested form may be a part): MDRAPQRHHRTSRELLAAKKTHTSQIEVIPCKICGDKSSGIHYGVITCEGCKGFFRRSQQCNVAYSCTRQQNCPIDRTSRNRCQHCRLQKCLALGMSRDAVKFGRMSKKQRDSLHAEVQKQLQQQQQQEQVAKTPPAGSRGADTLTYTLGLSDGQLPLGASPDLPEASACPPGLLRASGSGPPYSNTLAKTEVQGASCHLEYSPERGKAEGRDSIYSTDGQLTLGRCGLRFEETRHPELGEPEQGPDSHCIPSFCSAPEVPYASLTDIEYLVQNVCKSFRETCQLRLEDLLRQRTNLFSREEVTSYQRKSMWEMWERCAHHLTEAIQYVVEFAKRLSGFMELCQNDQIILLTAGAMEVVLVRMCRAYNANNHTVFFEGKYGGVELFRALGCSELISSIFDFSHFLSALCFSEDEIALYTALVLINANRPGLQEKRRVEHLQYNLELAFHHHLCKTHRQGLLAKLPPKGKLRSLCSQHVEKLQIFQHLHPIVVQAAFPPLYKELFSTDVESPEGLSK
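ROR gamma transcriptional activity was tracked as Gal4-UAS luciferase output in stably transfected Drosophila Schneider cells, with compound added 1 hr before 700 uM copper sulfate induction and a 20 hr ambient-temperature incubation.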
VP16 counter – counter-screen for ROR gamma inhibitors: Gal4-VP16 reporter | Drosophila S2 Gal4-VP16 UAS-luciferase, luminescence, 20 h | Potency, µM (top dose mostly 53.6 µM), for the others: at the top dose activity, negative = inhibition, actives largely listed as inhibitors | 310,000 tested, 3.5% active;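 note: Gal4-VP16 expression switched on by copper sulfate through the metallothionein promoter; potency is the fitted concentration of half-maximal effect; nearly all actives have a fitted effect of over 50% in size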
ELG1 DNA repair – blocks ELG1-dependent DNA repair in HEK293T cells; HEK293T ELG1-luciferase reporter, luminescence, 16 h; DNA damage induced by 5-fluorouridine; 330,000 tested, 2.3% active; Potency, µM (series often up to 46.1 µM), without a hit: at the top dose activity change, negative = inhibition, most hits filed as inhibitors; note: potency is the fitted concentration of half-maximal effect; nearly all actives have a fitted effect of over 55% in size
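DMSO vehicle served as the neutral condition. Each well held 2,000 cells given 5-fluorouridine plus compound; after 16 hr at 37 °C/5% CO2, ONE-Glo was added and luciferase measured 30 min later.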
FBPA coupling cs – inhibits coupling enzyme system, counter-screen for aldolase hits | coupling enzyme system counterscreen, AmpLite Red fluorescence | activity change, negative = inhibition, % at 58.2 µM, hits read low | 290,000 tested, 0.67% active; in the data active = activity change below about -30%
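Fluorescence at 525 nm excitation and 598 nm emission measured inhibition of the coupled detection system without aldolase. Compounds (at 57.5 uM final) were preincubated 10 min at room temperature with coupling enzyme reagent before a 20 min substrate/AmpLite Red step.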
TSHR antag – blocks TSH signaling through the human TSH receptor; TSHR-expressing cells, TSH-stimulated cAMP HTRF, 2 h; active compounds read low; P16473; activity change, negative = inhibition, % at 11.5 µM; 330,000 tested, 0.2% active;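 active = activity change below a set negative limit, meaning inhibition stronger than a set level, cut at about -70% in these data; inconclusive = activity change between two set negative limits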
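Read-out is FRET at 665 nm (cryptate excitation 337 nm) from a cryptate-tagged anti-cAMP antibody, competed by cell cAMP against cAMP-d2. Compounds are tested on freshly harvested TSHR cells challenged with 4nM TSH (EC80) for 2 hours at 37 deg C.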
* = called active by the depositor; ? = inconclusive; / = not tested or not shown; [ ] = remark or other dose. This is a sample that favours compounds with a hit; in the whole collection about 8% have one here. Unless noted, calls come from the whole dose curve; as a rule, active = well fitted curve in the direction sought with a large enough effect; inconclusive = small, poorly fitted or top-dose-only effect, or another doubt; inactive = no such curve, though single readings can be large; an effect the other way counts as inactive or inconclusive. % is set by controls: 0 for no effect and ±100 for the full control effect.

SMILES	RORgamma inh	VP16 counter	ELG1 DNA repair	FBPA coupling cs	TSHR antag
O=C(NCCS(=O)(=O)N1CCN(c2ccccc2F)CC1)c1cccc(Br)c1	-1%	3%	-5%	-2	-9
CC(C)C[C@@H](CN=[N+]=[N-])N1CCN(Cc2ccccc2)CCC1=O	-2%	2%	-16%	5	-1
COc1ccc(N(/N=C2\Sc3ccccc3C2=O)C(C)=O)cc1	?	19%	?	2	-1
COc1ccc(CN2CCN(C(=O)c3cccs3)CC2)c(OC)c1OC	0%	1%	21µM*	-5	6
Clc1ccccc1CN(Cc1ccccc1)c1ncnc2nc[nH]c12	?	-22%	-6%	5	?
O=C(Cc1ccc(F)cc1)N/N=C/c1ccccn1	-32%	11%	5%	0	3
COc1ccc(CCNc2ncnc3c2oc2ccccc23)cc1OC	?	1µM*	16µM*	-9	-80*
CC(C)c1ccc(NC(=S)N2CCN(Cc3ccccc3)CC2)cc1	7.9µM*	?	0%	5	-8
Cc1ccc(C)c(S(=O)(=O)N2CCCCC2CCNC(=O)C(=O)NCc2ccccc2)c1 (stereo unspecified)	/	/	?	/	-7
CN(C)S(=O)(=O)c1cccc(NC(=O)CSc2ncnc3ccccc23)c1	?	-16%	?	2	0
Cc1ccc(NC(=O)CCc2nnc3ccc(NCc4ccco4)nn23)nc1	7%	-8%	-29%	-2	-96*
CN(C)c1ccc(CNc2ncnc3sccc23)cc1	?	7.1µM*	-20%	3	-40
COc1ccc(N2CCN(c3cc(C)nc4ccc(OC)cc34)CC2)cc1	-42%	-13%	13µM*	1	-2
O=C(O)c1cc(-c2ccc(O)cc2)nc2ccccc12	-14%	-4%	3%	-2	0
NNC(=S)Nc1ccc(S(=O)(=O)N2CCOCC2)cc1	?	3%	1%	-2	-2
COc1ccc(-c2c(C)[nH]n3c(=O)c(Cc4ccccc4)c(C)nc23)cc1	2.5µM*	3.2µM*	?	-2	11
O=C(CCc1nc2ccccc2[nH]1)N1CCc2ccccc2C1	3%	-8%	10%	-34*	11
COc1cc(N(C)C)cc(CN(C)CCc2ccc([N+](=O)[O-])cc2)c1O	?	-2%	/	-54*	/
CC(C)c1ccc2[nH]c3nc(SCC(=O)N4CCOCC4)nnc3c2c1	32%	-4%	0%	1	-16
COc1cc(C(=O)Nc2ccc(C)c(S(=O)(=O)N(C)C)c2)ccc1OCC(=O)N1CCOCC1	/	/	?	/	-8
COc1cc(C=O)ccc1OCc1cccc(Br)c1	?	?	?	1	-16
CCCc1cc(NC(=O)COC(=O)c2nccnc2N)n(-c2ccccc2)n1	/	/	20%	/	-3
O=S(=O)(NCc1csc(-c2ccccc2)n1)c1ccc(Cl)s1	?	?	-3%	-36*	-47
CC[C@H](C(=O)[C@H](C)[C@H](O)[C@H](C)CCc1ccc(C)c(O)c1C(=O)O)[C@H]1O[C@](CC)([C@@H]2CC[C@@](O)(CC)[C@H](C)O2)C[C@H]1C	?	6.3µM*	/	0	/
Cc1cc(C(=O)N/N=C\c2ccc(COc3ccc([N+](=O)[O-])cc3)o2)ccc1[N+](=O)[O-]	11µM*	?	0%	2	-14
SMILES	RORgamma inh	VP16 counter	ELG1 DNA repair	FBPA coupling cs	TSHR antag
CCOC(=O)C1=C(C)NC(=O)NC1c1c(OC)ccc2ccccc12 (stereo unspecified)	17%	-1%	-2%	0	5
Cc1ccc(Cl)cc1N	0%	1%	/	/	/
Cc1ccc(S(=O)(=O)NC(=O)COc2ccc(Cl)cc2Cl)cc1	8%	-7%	2%	18	6
CC(OC(=O)c1cc(-c2cccnc2)nc2ccccc12)C(=O)Nc1ccc2ccccc2c1 (stereo unspecified)	?	-7%	18µM*	2	-6
O=C(c1ccc2nc(N3CCOCC3)sc2c1)N1CCC(Cc2ccccc2)CC1	?	0.22µM*	-18%	6	-12
Cc1ccc(NC(=O)c2nc[nH]c2C(=O)NCC(=O)OC(C)(C)C)cc1	6.3µM*	?	5%	0	-6
CCCCC[C@H](O)/C=C/C=C/C=C/[C@@H](O)C/C=C\CCCC(=O)O	-40%	-13%	/	1	/
Clc1cccc(C[n+]2cc(-c3ccccc3)n3c2CCC3)c1	36%	-22%	-8%	3	-1
O=C(CSc1nccn1-c1ncc(C(F)(F)F)cc1Cl)c1ccc(Br)cc1	11µM*	?	?	-1	-6
S=C(NCCc1cccc(Cl)c1)NCc1ccccc1	8.9µM*	?	15%	/	-11
CCC(CC)c1nnc(NC(=O)C2COc3ccccc3O2)s1 (stereo unspecified)	10µM*	-26%	?	3	5
CCOc1ccc(CCNC(=O)c2ccc(CS(=O)Cc3ccccc3Cl)o2)cc1 (stereo unspecified)	32%	-2%	23µM*	5	-6
Cc1ccc2nc(Nc3nc(-c4ccccc4)cc(=O)[nH]3)nc(C)c2c1	?	13µM*	-5%	0	-13
CCOC(=O)c1cnc(-n2nc(C)cc2C)nc1NC	1.6µM*	5.6µM*	-10%	2	-1
C/C(CC(=O)NC(C)(C)C)=N\NC(=O)c1ccccc1N	?	-2%	?	2	20
COC(=O)c1ccc(CNC(=O)CNC(=O)c2sc3ccccc3c2Cl)cc1	/	/	-3%	/	11
COc1cc2ccccc2cc1C(=O)NC(=S)Nc1nnn(C)n1	1µM*	1.1µM*	0%	1	-13
CC1(C)OC[C@@H]2O[C@@]3(C(=O)O)OC(C)(C)O[C@@H]3[C@@H]2O1	-9%	2%	/	/	/
COc1ccc(Cl)cc1NC(=O)CN1c2ccccc2CC1C (stereo unspecified)	?	?	?	0	-2
COc1ccc(-c2csc(NC(=O)c3ccccc3NS(=O)(=O)c3ccc(F)c(F)c3)n2)cc1	5.6µM*	4µM*	?	-1	-88*
O=C(N/N=C/C=C\c1ccco1)c1cccnc1	13µM*	?	-4%	-14	-16
COc1ccccc1OCCNC(=O)c1cccc(S(=O)(=O)N2CC(C)OC(C)C2)c1 (stereo unspecified)	/	/	?	-1	-12
Cc1ccc(N2CC(C(=O)OCc3nnc(-c4ccccc4)o3)CC2=O)cc1 (stereo unspecified)	/	/	18%	/	-7
Cc1cccc(NS(=O)(=O)c2ccc(C)c(C(=O)NCC(c3cccs3)N(C)C)c2)c1 (stereo unspecified)	/	/	7%	/	8
O=C(NC(=S)Nc1ccc(N2CCOCC2)cc1)c1ccc2c(c1)OCCO2	8.9µM*	?	?	2	-12
O=C(Cn1nnc(-c2ccccc2)n1)N/N=C/c1cc([N+](=O)[O-])ccc1O	-4%	-26%	-27%	2	6
O=C(CSc1nnc(-c2ccco2)n1Cc1ccco1)NCc1ccccc1	2%	-7%	-11%	2	2
COc1cc2c(cc1OC)C(c1ccc(-c3cc(Cl)ccc3Cl)o1)=NCC2	0%	-1%	?	-9	?
